# Measured values from article PMC11062922 (Nature Chemical Biology, 2023).
# Where two headings read alike, the source gives them in different places.
# Columns and labels:
# Set-up in all cases: species or system human, MV4-11 + K-562 + COLO205 + SK-N-BE2 + OVCAR-8
# CSNK1D = conditions: read-out: apparent Kd, compound concentrations: 100 nM and 1000 nM (sheet 'Samples'), n = 1
# CSNK1E = conditions: read-out: apparent Kd; compound concentrations: 100 nM and 1000 nM (sheet 'Samples'), CATDS: 7.2450949047452695E-2; n = 1
# MAPK14 = conditions: read-out: apparent Kd, n = 1
# NLK = conditions: read-out: apparent Kd; compound concentrations: 100 nM and 1000 nM (sheet 'Samples'), CATDS: 9.9124712412078902E-2; n = 1
# PKN3 = conditions: read-out: apparent Kd; compound concentrations: 100 nM and 1000 nM (sheet 'Samples'), CATDS: 0.57773444025704901; n = 1
# RIPK2 = conditions: read-out: apparent Kd; compound concentrations: 100 nM and 1000 nM (sheet 'Samples'), CATDS: 0.16475470795078001; n = 1
# SPR = conditions: read-out: apparent Kd; compound concentrations: 100 nM and 1000 nM (sheet 'Samples'), CATDS: 9.9495378731818698E-2; n = 1
# TESK2 = conditions: read-out: apparent Kd; compound concentrations: 100 nM and 1000 nM (sheet 'Samples'), CATDS: 7.5715174552883194E-2; n = 1
# TGFBR2 = conditions: read-out: apparent Kd; compound concentrations: 100 nM and 1000 nM (sheet 'Samples'), CATDS: 8.5739105668182394E-2; n = 1
# TP53RK = conditions: read-out: apparent Kd, compound concentrations: 100 nM and 1000 nM (sheet 'Samples'), n = 1
# DCTPP1 = conditions: read-out: apparent Kd, n = 1
# MAPK6 = conditions: read-out: apparent Kd; compound concentrations:100 nM and 1000 nM (sheet 'Samples'); n = 1
# NTRK1 = conditions: read-out: apparent Kd; compound concentrations:100 nM and 1000 nM (sheet 'Samples'); n = 1
# NUAK1 = conditions: read-out: apparent Kd; compound concentrations:100 nM and 1000 nM (sheet 'Samples'); n = 1
# PHKG2 = conditions: read-out: apparent Kd; compound concentrations:100 nM and 1000 nM (sheet 'Samples'); n = 1
# PRKD2 = conditions: read-out: apparent Kd; compound concentrations:100 nM and 1000 nM (sheet 'Samples'); n = 1
# PBK = conditions: read-out: apparent Kd; compound concentrations: 100 nM and 1000 nM (sheet 'Samples'), CATDS: 0.53596365658376799; n = 1
# GSK3A = conditions: read-out: apparent Kd, compound concentrations: 100 nM and 1000 nM (sheet 'Samples'), n = 1
# GSK3B = conditions: read-out: apparent Kd, compound concentrations: 100 nM and 1000 nM (sheet 'Samples'), n = 1
# HSP90AA1 = conditions: read-out: apparent Kd; compound concentrations: 100 nM and 1000 nM (sheet 'Samples'), CATDS: 0.187388385432427; n = 1
# HSPE1 = conditions: read-out: apparent Kd; compound concentrations: 100 nM and 1000 nM (sheet 'Samples'), CATDS: 0.293791169928867; n = 1
# PGK1 = conditions: read-out: apparent Kd; compound concentrations: 100 nM and 1000 nM (sheet 'Samples'), CATDS: 0.43205738676527899; n = 1
# PKM = conditions: read-out: apparent Kd; compound concentrations: 100 nM and 1000 nM (sheet 'Samples'), CATDS: 9.7600585068996298E-2; n = 1
# DJA1 = system: T1, DJA1; conditions: read-out: apparent Kd; compound concentrations: 100 nM and 1000 nM (sheet 'Samples'), CATDS: 8.5163737412021906E-2; n = 1
# T1 construct: gene DNAJA1
# PRKCA = conditions: read-out: apparent Kd; compound concentrations: 100 nM and 1000 nM (sheet 'Samples'), CATDS: 0.251821387342202; n = 1
# PRKCB = conditions: read-out: apparent Kd; compound concentrations: 100 nM and 1000 nM (sheet 'Samples'), CATDS: 0.103783943133635; n = 1
# PRKCD = conditions: read-out: apparent Kd; compound concentrations: 100 nM and 1000 nM (sheet 'Samples'), CATDS: 0.10441574318923801; n = 1
# PRKCQ = conditions: read-out: apparent Kd; compound concentrations: 100 nM and 1000 nM (sheet 'Samples'), CATDS: 8.12008674931885E-2; n = 1
# RPS6KA6 = conditions: read-out: apparent Kd; compound concentrations: 100 nM and 1000 nM (sheet 'Samples'), CATDS: 0.17427412228003; n = 1
# DDR1 = conditions: read-out: apparent Kd; compound concentrations: 100 nM and 1000 nM (sheet 'Samples'), CATDS: 6.8880271318571995E-2; n = 1
# HCK = conditions: read-out: apparent Kd; compound concentrations: 100 nM and 1000 nM (sheet 'Samples'), CATDS: 9.2745081986231104E-2; n = 1
# IRAK3 = conditions: read-out: apparent Kd; compound concentrations: 100 nM and 1000 nM (sheet 'Samples'), CATDS: 7.7549132648748395E-2; n = 1
# LYN = conditions: read-out: apparent Kd; compound concentrations: 100 nM and 1000 nM (sheet 'Samples'), CATDS: 7.2911258996188402E-2; n = 1
# MAPK11 = conditions: read-out: apparent Kd; compound concentrations: 100 nM and 1000 nM (sheet 'Samples'), CATDS: 7.9880632684471306E-2; n = 1
# PIP4K2C = conditions: read-out: apparent Kd; compound concentrations: 100 nM and 1000 nM (sheet 'Samples'), CATDS: 6.71745626151799E-2; n = 1
# RET = conditions: read-out: apparent Kd; compound concentrations: 100 nM and 1000 nM (sheet 'Samples'), CATDS: 0.140384770008642; n = 1
# RIPK3 = conditions: read-out: apparent Kd; compound concentrations: 100 nM and 1000 nM (sheet 'Samples'), CATDS: 7.1422785641186204E-2; n = 1
# TNK1 = conditions: read-out: apparent Kd; compound concentrations: 100 nM and 1000 nM (sheet 'Samples'), CATDS: 0.18276083287815401; n = 1
# YES1 = conditions: read-out: apparent Kd; compound concentrations: 100 nM and 1000 nM (sheet 'Samples'), CATDS: 0.118526844217484; n = 1
# [1] = compound concentrations:100 nM and 1000 nM (sheet 'Samples')
smiles,measurement,setting,value
CN(C)CCN(C)C(=O)c1cc(-c2ccncc2)c(-c2ccc(Cl)c(O)c2)o1 [SB-710397_KCGS],potency estimated from few doses,CSNK1D; CATDS: 7.6983160773696893E-2,1.4 µM
same,potency estimated from few doses,CSNK1E,1.72 µM
same,potency estimated from few doses,"MAPK14; compound concentrations: 100 nM and 1000 nM (sheet 'Samples'), CATDS: 9.6688337398944404E-2",0.748 µM
same,potency estimated from few doses,NLK,0.705 µM
same,potency estimated from few doses,PKN3,0.0308 µM
same,potency estimated from few doses,RIPK2,0.247 µM
same,potency estimated from few doses,SPR,0.698 µM
same,potency estimated from few doses,TESK2,1.48 µM
same,potency estimated from few doses,TGFBR2,1.02 µM
same,potency estimated from few doses,TP53RK; CATDS: 9.9453344807386698E-2,0.699 µM
NCC1CNC(=O)c2cc3ccc(C(=O)Nc4cccnc4)cc3n2C1 (centres unmarked) [BI00614644],potency estimated from few doses,DCTPP1; [1],1.83 µM
same,potency estimated from few doses,MAPK14; [1],1.32 µM
same,potency estimated from few doses,MAPK6,1.33 µM
same,potency estimated from few doses,NTRK1,1.52 µM
same,potency estimated from few doses,NUAK1,1.09 µM
same,potency estimated from few doses,PHKG2,1.11 µM
same,potency estimated from few doses,PRKD2,0.95 µM
Cn1c(-c2ccncc2)c(-c2ccc(F)cc2)c2ncccc21 [RO1155240-000],potency estimated from few doses,CSNK1D; CATDS: 0.46855924192133103,2.25 µM
same,potency estimated from few doses,PBK,1.72 µM
Cn1cc(C2=C(c3cn(C)c4ccc(Cl)cc34)C(=O)NC2=O)c2ccccc21 [RO0317621-000],potency estimated from few doses,"DCTPP1; compound concentrations: 100 nM and 1000 nM (sheet 'Samples'), CATDS: 8.8642199403974303E-2",2.01 µM
same,potency estimated from few doses,GSK3A; CATDS: 0.126367112680837,0.423 µM
same,potency estimated from few doses,GSK3B; CATDS: 0.11758336701376999,0.544 µM
same,potency estimated from few doses,HSP90AA1,0.137 µM
same,potency estimated from few doses,HSPE1,0.0528 µM
same,potency estimated from few doses,PGK1,0.0276 µM
same,potency estimated from few doses,PKM,1.18 µM
Cn1cc(C2=C(c3cn(CCCCN)c4ccccc34)C(=O)NC2=O)c2ccccc21 [RO0317888-000],potency estimated from few doses,"DCTPP1; compound concentrations: 100 nM and 1000 nM (sheet 'Samples'), CATDS: 8.2242786873404694E-2",1.87 µM
same,potency estimated from few doses,DJA1,1.67 µM
same,potency estimated from few doses,GSK3A; CATDS: 0.120025904024986,0.7 µM
same,potency estimated from few doses,GSK3B; CATDS: 0.13279399425104901,0.57 µM
same,potency estimated from few doses,PRKCA,0.2 µM
same,potency estimated from few doses,PRKCB,0.97 µM
same,potency estimated from few doses,PRKCD,0.956 µM
same,potency estimated from few doses,PRKCQ,1.96 µM
same,potency estimated from few doses,RPS6KA6,0.351 µM
COc1cc(Nc2nccc(-c3c(-c4cccc(NC(=O)c5c(F)cccc5F)c4)nn4ncccc34)n2)cc(OC)c1OC [GSK327238A],potency estimated from few doses,DDR1,1.83 µM
same,potency estimated from few doses,HCK,0.926 µM
same,potency estimated from few doses,IRAK3,1.36 µM
same,potency estimated from few doses,LYN,1.58 µM
same,potency estimated from few doses,MAPK11,1.27 µM
same,potency estimated from few doses,"MAPK14; compound concentrations: 100 nM and 1000 nM (sheet 'Samples'), CATDS: 7.1692025023195896E-2",1.65 µM
same,potency estimated from few doses,PIP4K2C,1.96 µM
same,potency estimated from few doses,RET,0.45 µM
same,potency estimated from few doses,RIPK3,1.66 µM
same,potency estimated from few doses,TNK1,0.305 µM
same,potency estimated from few doses,TP53RK; CATDS: 6.3683372655405995E-2,2.3 µM
same,potency estimated from few doses,YES1,0.592 µM
